Test results taken from the supplement of paper PMC6331611.
Several values for one entry are separate records, joined by “and”; a condition that tells them apart may be missing. Equal entries are not always repeated. ± gives the standard deviation of the averaged measurements. Whole data set: some 1,600 compounds, median “normalized intracellular growth (luminescence, IQM-normalized) in RAW264.7 macrophages” near 1, cut for the lowest 2% near 0.43. For the sample, the lowest values were picked, then their nearest neighbours and some compounds at random.

Test system: Salmonella enterica serovar Typhimurium SL1344
Experiment: normalized intracellular growth (luminescence, IQM-normalized) in RAW264.7 macrophages (fraction of plate interquartile mean); higher = more bacterial growth (less inhibition)
Details: 10 µM

Compound	normalized intracellular growth (time point: T3 (3 h))	normalized intracellular growth (time point: Tfinal (~6 h))
Cc1c(OCC(F)(F)F)ccnc1C[S@@+]([O-])c1nc2ccccc2[nH]1	0.98 ± 0.076	1.18 ± 0.11
CC/C=C\C/C=C\C/C=C\C/C=C\C/C=C\C/C=C\CCC(=O)O	0.977 ± 0.069	1.02 ± 0.09
CC[C@H]1OC(=O)[C@H](C)[C@@H](O[C@H]2C[C@@](C)(OC)[C@@H](O)[C@H](C)O2)[C@H](C)[C@@H](O[C@@H]2O[C@H](C)C[C@H](N(C)C)[C@H]2O)[C@](C)(O)C[C@@H](C)CN(C)[C@H](C)[C@@H](O)[C@]1(C)O	1.05 ± 0.039	0.00697 ± 0.00054
CCCCCNC(=N)N/N=C/c1c[nH]c2ccc(OC)cc12	1.05 ± 0.1	1.08 ± 0.037
CC(C)(CO)[C@@H](O)C(=O)NCCC(=O)NCCSSCCNC(=O)CCNC(=O)[C@H](O)C(C)(C)CO	0.981 ± 0.048	0.976 ± 0.089
CCCCC(CC)COC(=O)CC(C(=O)OCC(CC)CCCC)S(=O)(=O)O (stereo not drawn)	0.943 ± 0.069	0.958 ± 0.027
CC[C@H]1OC(=O)[C@H](C)[C@@H](O[C@H]2C[C@@](C)(OC)[C@@H](O)[C@H](C)O2)[C@H](C)[C@@H](O[C@@H]2O[C@H](C)C[C@H](N(C)C)[C@H]2O)[C@](C)(OC)C[C@@H](C)C(=O)[C@H](C)[C@@H](O)[C@]1(C)O	1.09 ± 0.015	0.976 ± 0.071
C[C@H]1COc2c(C3(N)CC3)c(F)cc3c(=O)c(C(=O)O)cn1c23	1.36 ± 0.11	0.00812 ± 0.0004
OC[C@H]1O[C@@H](O[C@@H]2[C@@H](CO)OC(O)(CO)[C@H]2O)[C@H](O)[C@@H](O)[C@H]1O (mixture of isomers)	0.999 ± 0.021	0.958 ± 0.011
CC(C)(C)CC(C)(C)c1cc(Cc2cc(C(C)(C)CC(C)(C)C)cc(-n3nc4ccccc4n3)c2O)c(O)c(-n2nc3ccccc3n2)c1	1.02 ± 0.096	1.19 ± 0.3
Cn1nnnc1SCC1=C(C(=O)O)N2C(=O)[C@@H](NC(=O)[C@H](O)c3ccccc3)[C@H]2SC1	1.08 ± 0.041	1.02 ± 0.17
N[C@@H](CCC(=O)N[C@@H](CS)C(=O)NCC(=O)O)C(=O)O	1.1 ± 0.056	0.832 ± 0.11
CCOC(=S)SSC(=S)OCC	0.994 ± 0.036	0.924 ± 0.067
C[C@@H]1C[C@H]2[C@@H]3CCC4=CC(=O)C=C[C@]4(C)[C@@]3(F)[C@@H](O)C[C@]2(C)[C@@]1(O)C(=O)CO	1 ± 0.062	0.99 ± 0.075
Nc1ccc(C(=O)O)cc1	1.023 ± 0.0022	0.829 ± 0.11
O=C(O)c1cn(-c2ccc(F)cc2)c2cc(N3CCNCC3)c(F)cc2c1=O	1.1 ± 0.081	0.00781 ± 0.0016
CO/N=C(\C(=O)N[C@@H]1C(=O)N2C(C(=O)O)=C(CSc3nnnn3C)CS[C@H]12)c1csc(N)n1	0.987 ± 0.052	0.935 ± 0.032
C#C[C@]1(OC(C)=O)CC[C@H]2[C@@H]3CCC4=CC(=O)CC[C@@H]4[C@H]3CC[C@@]21C	1.03 ± 0.046	0.972 ± 0.043
CC1(C)[C@H]2CC[C@]1(CS(=O)(=O)O)C(=O)C2=Cc1ccc(C=C2C(=O)[C@@]3(CS(=O)(=O)O)CC[C@@H]2C3(C)C)cc1	0.978 ± 0.028	1.17 ± 0.22
CCCc1nc(C(C)(C)O)c(C(=O)O)n1Cc1ccc(-c2ccccc2-c2nnn[nH]2)cc1	1.027 ± 0.0089	1.118 ± 0.0057
Cc1oc(=O)oc1CN1CCN(c2cc3c(cc2F)c(=O)c(C(=O)O)c2n3C(C)S2)CC1 (stereo not drawn)	1.14 ± 0.069	0.0187 ± 0.0013
C[C@]12C=CC(=O)C=C1CC[C@@H]1[C@@H]2[C@@H](O)C[C@@]2(C)[C@H]1CC[C@]2(O)C(=O)COC(=O)CCC(=O)O	1.02 ± 0.016	0.815 ± 0.11

Compound	normalized intracellular growth (time point: T3 (3 h))	normalized intracellular growth (time point: Tfinal (~6 h))
N[C@@H](C(=O)N[C@@H]1C(=O)N2C(C(=O)O)=C(Cl)CS[C@H]12)c1ccccc1	1.03 ± 0.054	1.08 ± 0.021
CN1CCN(c2cc3c(cc2F)c(=O)c(C(=O)O)cn3-c2ccc(F)cc2)CC1	0.634 ± 0.14	0.982 ± 0.093
CC(=O)NCCCCCC(=O)O	0.997 ± 0.019	1.02 ± 0.17
O=c1[nH]cc(F)c(=O)[nH]1	0.731 ± 0.089	0.153 ± 0.006
N#Cc1ccc2c(c1)N(CCCN1CCC(O)CC1)c1ccccc1S2	1.04 ± 0.014	0.869 ± 0.15
Cc1ncc(CSSCc2cnc(C)c(O)c2CO)c(CO)c1O	0.943 ± 0.057	1.06 ± 0.015
O.O.O=C([O-])CN(CCN(CC(=O)[O-])CC(=O)O)CC(=O)O.[Na+].[Na+]	0.978 ± 0.021	1.02 ± 0.013
C=C[C@H]1CN2CC[C@H]1C[C@H]2[C@H](O)c1ccnc2ccc(OC)cc12	0.978 ± 0.042	0.953 ± 0.058
OC[C@H]1O[C@H](O[C@H]2[C@H](O)[C@@H](O)C(O)O[C@@H]2CO)[C@H](O)[C@@H](O)[C@@H]1O (stereo partly drawn)	0.919 ± 0.086	0.986 ± 0.012
CC(=O)N[C@@H]([C@@H](O)[C@H](O)[C@H](O)CO)[C@@H](O)CC(=O)C(=O)O	1.02 ± 0.058	1.06 ± 0.24
NC(=O)NC(=O)Cc1ccccc1	0.993 ± 0.021	0.979 ± 0.038
CC[C@H]1OC(=O)[C@H](C)[C@@H](O[C@H]2C[C@@](C)(OC)[C@@H](O)[C@H](C)O2)[C@H](C)[C@@H](O[C@@H]2O[C@H](C)C[C@H](N(C)C)[C@H]2O)[C@](C)(O)C[C@@H](C)C(=O)[C@H](C)[C@@H](O)[C@]1(C)O	0.964 and 0.725	0.913 and 0.963
CS(=O)(=O)c1ccc([C@@H](O)[C@@H](CO)NC(=O)C(Cl)Cl)cc1	0.925 ± 0.07	0.767 ± 0.047
C[C@H]1C[C@@H]2[C@H]([C@@H](O)C[C@@]3(C)[C@H]2CC[C@]3(O)C(=O)CO)[C@@]2(C)C=CC(=O)C=C12	1.07 ± 0.02	0.417 ± 0.054
CN(C)c1ccc(O)c2c1C[C@H]1C[C@H]3[C@H](N(C)C)C(O)=C(C(N)=O)C(=O)[C@@]3(O)C(O)=C1C2=O	1.01 ± 0.091	0.33 ± 0.14
NC(=O)CCCCC1CCSS1 (stereo not drawn)	0.996 ± 0.093	0.817 ± 0.12
CC(=O)c1ccc2c(c1)N(CCCN1CCN(CCO)CC1)c1ccccc1S2	1.04 ± 0.024	0.807 ± 0.11
CC1CCc2cc(F)cc3c(=O)c(C(=O)O)cn1c23 (stereo not drawn)	0.937 ± 0.026	0.389 ± 0.025
O=S(=O)(O)NC1CCCCC1	0.688 ± 0.097	0.748 ± 0.044
CCCCCCc1ccc(O)cc1O.Nc1c2ccccc2nc2ccccc12	0.891 ± 0.014	1.07 ± 0.012
COc1ccc(C[C@H](N)C(=O)N[C@H]2[C@@H](O)[C@H](n3cnc4c(N(C)C)ncnc43)O[C@@H]2CO)cc1	0.993 ± 0.058	1.05 ± 0.16
CC=CC1=C(C(=O)O)N2C(=O)[C@@H](NC(=O)[C@H](N)c3ccc(O)cc3)[C@H]2SC1	1.06 ± 0.039	0.738 ± 0.11
